An excerpt weighted towards active compounds, which were near 2.1% of everything screened.
Abeta yeast res: A-beta toxicity reversal in yeast. yeast expressing A-beta42, growth rescue, OD600, 48 h; response scale: 0% DMSO, 100% iron-clioquinol control. Potency, µM (titrated, usually from 46.1 µM), actives largely listed as activators. 0.063% of 410,000 active. AID 1347071; further: nearly all actives have a fitted effect of over 55% in size
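Yeast A-beta toxicity model in growth medium with pinned compounds, 48 h at 30 C; growth read as absorbance at 600 nm. Normalized to FeCl3/clioquinol equimolar mix (positive) and DMSO (negative).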
PTAP TSG101 blk: blocks PTAP/TSG101 interaction to inhibit HIV-1 budding | 340,000 tested, under 10 active | Potency, µM (doses to about 115 µM), for inactives: top-dose activity change, negative = inhibition, hits mostly inhibitors | Q99816 | Fluorescence polarization, FITC-PTAP peptide / Tsg101 binding | AID 493005; active means well fitted inhibition curve with a large enough effect in the main read-out, with a control signal flat, not every such curve was filed as active; inconclusive means small, poorly fitted or top-dose-only effect, or effect the other way, or a change in a side signal; inactive means no such curve, though single readings can be large or run the other way; further: % of control where 0% means no effect
Target sequence (Q99816 whole entry, looked up): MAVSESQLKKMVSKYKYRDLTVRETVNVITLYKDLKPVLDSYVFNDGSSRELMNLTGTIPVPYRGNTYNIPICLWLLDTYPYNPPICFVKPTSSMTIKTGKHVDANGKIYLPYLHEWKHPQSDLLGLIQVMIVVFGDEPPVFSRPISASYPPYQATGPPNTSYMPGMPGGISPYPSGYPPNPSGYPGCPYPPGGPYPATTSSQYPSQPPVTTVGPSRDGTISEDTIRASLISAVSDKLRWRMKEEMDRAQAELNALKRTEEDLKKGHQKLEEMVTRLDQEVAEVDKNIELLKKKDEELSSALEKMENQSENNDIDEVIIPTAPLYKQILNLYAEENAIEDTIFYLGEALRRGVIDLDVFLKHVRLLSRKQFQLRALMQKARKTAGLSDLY
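Tsg101 binding domain (10 uM final) was mixed with compound and a FITC-labeled PTAP peptide (50 nM final) in HEPES pH 7.5 buffer with NaCl, Tween 20, EDTA and TCEP; fluorescence polarization was read after 20 min at r.t.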
FUS suppressor: suppressors of FUS proteinopathy in yeast. S. cerevisiae FUS-expressing, growth rescue, OD600, 24 h. AID 1347120. Potency, µM (top dose mostly 76.6 µM), hits mostly activators. 0.24% of 390,000 active;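 further: plate controls were DMSO vehicle for no effect and reference control for full effect; nearly all actives have a fitted effect of over 55% in size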
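Cultures pregrown in 2.5% raffinose medium are shifted to minimal medium containing 2% galactose to express toxic FUS. Compounds are tested at several concentrations. After 24hr at 30C, growth is quantified at 600 nm absorbance.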
TDP43 rescue: rescues yeast growth from TDP-43 toxicity; 1.8% of 410,000 active; TDP-43 expressing yeast growth rescue, BacTiter-Glo, 24 h; AID 652104; Potency, µM (highest dose often 46.1 µM), inactives show at the top dose growth rescue (activation), hits mostly activators; further: % of control where 0% means no effect; nearly all actives have a fitted effect of over 50% in size
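Growth rescue of TDP-43-toxic yeast measured as ATP luminescence (BacTiter-Glo). Cells grown to mid-log in raffinose, induced in galactose at OD600=0.02, exposed to compound 24 hr at 30 deg C.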
aSyn yeast inh: alpha-synuclein toxicity inhibition in yeast | Yeast expressing alpha-synuclein, growth rescue, BacTiter-Glo, 24 h | Potency, µM (titrated, usually from 46.1 µM), for inactives: at the top dose growth rescue (activation), usual class: activators | 0.14% of 370,000 active | AID 652106; further: % of control where 0% means no effect; nearly all actives have a fitted effect of over 65% in size
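Screening used galactose-induced yeast with toxic alpha-synuclein levels, exposed to compound for 24 hr at 30 deg C. Cell growth, read with BacTiter-Glo luminescence, gave the measured signal.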
* = called active by the depositor; i = inactive; ? = inconclusive; . = no result given. Unless noted, the call rests on the fitted dose curve; in most records, active means well fitted curve in the direction sought with a large enough effect; inconclusive means small, poorly fitted or top-dose-only effect, or another doubt; inactive means no such curve, though single readings can be large; an effect the other way counts as inactive or inconclusive. Potency means the concentration at half of the fitted maximal effect.

SMILES | Abeta yeast res | PTAP TSG101 blk | FUS suppressor | TDP43 rescue | aSyn yeast inh
CSc1nnc(-c2cc3c(s2)-c2ccccc2CC3)o1 | i | -5.1% | i | 11.1% | -4.1%
O=C(OCc1c(Cl)cccc1Cl)c1cccnc1Cl | i | -1.8% | i | 12.6µM* | 7.4%
Cn1c(N)c(C(C[N+](=O)[O-])c2c(F)cccc2Cl)c(=O)n(C)c1=O (centres undefined) | i | -2.8% | i | 11.2µM* | 9.9%
CCSc1nnc(NC(=O)c2ccccc2C)s1 | i | -0.2% | i | 11.2µM* | -8.6%
Cc1nc(-c2ccc(F)cc2)sc1CCNC(=O)c1ccc(C(C)(C)C)cc1 | i | . | i | -2.6% | .
CC(C)CC(=O)Nc1sc2c(c1C(=O)O)CCCCC2 | i | -2.3% | i | 11.2µM* | -8.1%
CC(C)C[C@@H](CN1CCC[C@H]1CN1C(=O)C(=O)NC[C@@H]1Cc1ccccc1)N1C[C@H](Cc2ccccc2)N(CC2CCCCC2)C(=O)C1=O | i | . | i | 9.4% | 8.2%
COc1cc(C)ccc1OCCSc1nc2ccc(NC(=O)c3cccs3)cc2s1 | i | . | i | 18.1% | .
O=C1c2ccccc2NC(c2ccc(-c3ccc(Br)cc3)o2)N1O (centres undefined) | i | -0.2% | ? | -39.1% | 22.4µM*
COc1ccc(S(=O)(=O)Nc2cccc3c2O[C@H](CN(C)Cc2ccc(Oc4ccccc4)cc2)[C@@H](C)CN([C@H](C)CO)C3=O)cc1 | i | -1.8% | ? | 3.2% | -0.5%
CCOc1ccc(C(=O)O/N=C(\N)c2ccccn2)cc1 | i | -0.7% | i | 12.6µM* | -47.6%
CC1CC(C)CN(C(=O)/C=C/c2ccc([N+](=O)[O-])s2)C1 (centres undefined) | i | -0.5% | i | 22.4µM* | 1.0%
CCC(C#Cc1ccccc1)NCc1ccc(OC)cc1OC (centres undefined) | . | . | i | . | .
CC(NCCN(C)C)C1CCC2C3CCc4cc(O)ccc4C3CCC12C (centres undefined) | i | 0.0% | . | 0.316µM* | -1.2%
CCOc1ccc(OCCC(=O)OCC(=O)N2CCN(S(=O)(=O)c3ccc(Cl)cc3)CC2)cc1 | i | -5.4% | i | 12.6µM* | 10.0%
CC(C)Oc1ccc(F)cc1-c1cc(C(=O)N2CCc3ccccc3C2)[nH]n1 | i | . | ? | 28.2µM* | 8.2%
Cc1ccccc1NC(=O)c1ccccc1OCC(=O)Nc1ccc(Br)cc1 | . | . | . | . | -7.4%
CC1CCCN(c2ccc(C(=O)NCc3ccco3)cc2[N+](=O)[O-])C1 (centres undefined) | i | -1.9% | i | 14.1µM* | 10.5%
O=C1c2sccc2-c2cccc3cccc1c23 | i | . | i | -51.9% | ?
CN(C)c1ccc(/C=C2\C=Cc3ccccc32)cc1F | . | . | . | . | -18.4%
COc1cccc(NC(=O)Cn2cc(S(=O)(=O)N3CCCC3)c(S(=O)(=O)N3CCCC3)c2)c1 | i | . | i | -7.0% | .
O=C(COC(=O)c1c(Cl)cccc1Cl)NCc1cccs1 | i | -1.2% | . | ? | 4.6%
O=C(C1COc2ccccc2O1)N1CCOCC1 (centres undefined) | i | -7.4% | ? | -19.4% | -2.8%
O=C(C1CCCN(S(=O)(=O)c2ccccc2[N+](=O)[O-])C1)N1CCN(Cc2ccccc2)CC1 (centres undefined) | . | . | i | . | .
Cn1cc(C(=O)N2CCN(c3cccc(C(F)(F)F)c3)CC2)c2c3ccccc3n(C)c2c1=O | i | . | ? | 28.2µM* | .
SMILES | Abeta yeast res | PTAP TSG101 blk | FUS suppressor | TDP43 rescue | aSyn yeast inh
C/C(=N\Nc1ccc(C(=O)O)cc1)c1ccc(Cl)s1 | i | -1.5% | i | -4.2% | 14.4%
COc1ccc(Cl)cc1CC1(C)C(=O)Nc2c(Cl)cccc21 (centres undefined) | i | . | i | 28.2µM* | 4.0%
O=C(c1ccc(Cl)cc1)n1nc(-c2ccco2)nc1NCc1cccs1 | i | . | i | 12.7% | .
CCNC(=O)c1cc2c(c(-c3cccc(-c4ccccc4F)c3)n1)[C@@H](CCO)N(C(=O)CC1CC1)C2 | i | . | 17.8µM* | ? | 14.8%
COc1cccc(CNC(=O)c2c(O)nc3ccccn3c2=O)c1 | i | . | i | -53.2% | .
N#Cc1c(-c2ccccc2)cc(C2CC2)nc1N | i | -14.7% | i | 12.6µM* | -0.2%
CC1CN(c2ccc(Cl)cc2)c2nc3c(c(=O)n(CC(=O)O)c(=O)n3C)n2C1 (centres undefined) | i | . | i | -9.9% | .
Cc1ccc(S(=O)(=O)NC23CC4CC(CC(C4)C2)C3)cc1 | i | -1.7% | i | ? | -2.9%
CCN(Cc1ccccc1)C(=O)c1cnn(-c2ccc(F)cc2)c1-n1cccc1 | i | . | i | 35.5µM* | 8.0%
Cc1ccc(-n2ncc(C(=O)NCc3cccs3)c2C2CCN(C(=O)OC(C)(C)C)CC2)cc1C | i | . | 20µM* | -10.9% | .
C=CC[C@@H](CC(=O)N[C@@H](CO)Cc1ccccc1)C(=O)N[C@@H](C)COC(=O)[C@@H](CC=C)Cc1ccc(F)cc1 | i | -3.2% | 17.8µM* | 8.0% | -2.4%
CC1(Cc2ccc(F)c(Cl)c2)C(=O)Nc2c(Cl)cccc21 (centres undefined) | i | . | i | 22.4µM* | 3.55µM*
CC(C)CCn1c(CN2CCN(c3cccc(Cl)c3)CC2)nc2c1c(=O)n(C)c(=O)n2C | i | -3.7% | i | 15.8µM* | 4.5%
N#Cc1ccc(C(C(=O)Nc2ccc3c(c2)OCCO3)n2c(=O)c(-c3ccco3)nc3ccccc32)cc1 (centres undefined) | i | . | 6.31µM* | 25.4% | ?
CCCCN(CCCC)S(=O)(=O)c1ccc(C(=O)Nc2nnc(COC)o2)cc1 | i | -12.8% | i | 12.6µM* | ?
Cc1c(C=O)c2ccccn2c1C(=O)c1ccc(Cl)c([N+](=O)[O-])c1 | i | 0.8% | i | 4.8% | -0.5%
N#Cc1cccc(-c2ccccc2C(=O)NC2CCCCN(Cc3ccc(Cl)cc3)C2=O)c1 (centres undefined) | . | . | i | . | .
Cc1ccc(CN2CCCCC(NC(=O)c3cccc(F)c3)C2=O)cc1 (centres undefined) | . | . | i | . | .
COc1ccc(CN(C(=O)/C=C/C(=O)c2ccc(OC)cc2O)C(C(=O)NC2CCCCC2)c2ccncc2)cc1 (centres undefined) | i | -3.5% | . | 28.3% | 35.5µM*
Cn1c(=O)c2c(nc(Oc3ccccc3Cl)n2Cc2ccc(C#N)cc2)n(C)c1=O | i | . | i | 19.4% | .
N/C(=N\C(=S)Nc1ccc2c(c1)OCO2)c1ccccc1 | ? | . | i | 20µM* | -11.5%
CCc1cccc(CC)c1NC(=O)C(CC)n1nc(C)n2c(cc3cc(C)ccc32)c1=O (centres undefined) | i | . | i | 26.0% | .
O=[N+]([O-])c1cccc(-c2nc(-c3cccs3)c(-c3cccs3)[nH]2)c1 | ? | -3.0% | i | 8.6% | -9.3%
Cc1ccc(-c2nc3scc(CCNC(=O)c4cccc(Br)c4)n3n2)cc1 | i | . | i | 11.2µM* | .
COc1cnc(-c2ccccn2)nc1Sc1c(Cl)cccc1Cl | ? | -11.0% | i | 6.2% | -1.4%
S=Cc1nc2ccccc2[nH]1 | . | . | . | . | -0.5%

Bioassay records as filed in PubChem BioAssay.
